# Hits are enriched below; roughly 1.1% of the tested compounds scored in any of these assays.
# Y pestis TopoI: Yersinia pestis topoisomerase I inhibitors, primary screen, biochemical, cleavage product accumulation, plate reader, single point | DNA topoisomerase I (Yersinia pestis CO92) | Y. pestis Topo-I cleavage product accumulation | activity, % at 10 µM | 360,000 compounds, 0.064% hits | AID 504884, 2011; in the data active = activity above about 50%, passing the limit was not always enough
# BioA inh: M. tuberculosis BioA enzyme inhibitors, primary screen, biochemical, plate reader, single point, HTS. inhibition, % at 9.99 µM. AID 602481, 2012. purified M. tuberculosis BioA enzyme. 360,000 compounds, 0.096% hits; in the data active = inhibition above about 40%
# FadD28 FP inh: inhibitors of FadD28 bisubstrate probe binding, primary screen, biochemical, fluorescence polarization, single point | Mycobacterium tuberculosis FadD28 fatty-acid-AMP ligase | inhibition, % at 12.5 µM | 360,000 compounds, 0.22% hits; in the data active = inhibition above about 8.5%, passing the limit was not always enough
# PrP 5UTR inh: inhibition of PrP 5' UTR reporter expression; cell-based PrP 5' UTR mRNA reporter, plate reader; inhibition, % (concentration not given with the values); 340,000 compounds, 0.35% hits; AID 488862, 2010; in the data active = inhibition above about 52%; also: 0 = median of the neutral control wells
# PfHsp40 yeast: rescue of yeast from PfHsp40 toxicity, primary screen, S. cerevisiae, ATP luminescence; 340,000 compounds, 0.68% hits; growth rescue, % at 12.5 µM; AID 504582, 2011; S. cerevisiae expressing PfHsp40, growth rescue; in the data active = growth rescue above about 28%, passing the limit was not always enough;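 also: yeast W303a lacking pdr1 and pdr3 grown in galactose medium; growth measured after three days at 30 °C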
# * hit, by the source's call; x = not tested or not shown; ! = repeats disagree.
SMILES,Y pestis TopoI,BioA inh,FadD28 FP inh,PrP 5UTR inh,PfHsp40 yeast
O=C(COc1ccc2ccccc2c1)NNC(=O)c1cnccn1,-1,x,-1,-14,-1
O=C(COC(=O)c1ccc([N+](=O)[O-])o1)Nc1ccc2c(c1)OCO2,8,-1,-1,-25,67*
CN(C)CC(=O)Nc1ccc2c(c1)[C@@H]1C[C@@H](CC(=O)NCc3cccnc3)O[C@H](CO)[C@@H]1O2,x,2,x,x,x
COc1c(C(O)CC(C)C)ccc2c1C(=O)OCc1cc(C)cc(O)c1O2 (configuration not stated),7,2,0,-11,1
O=C(C[C@H]1C[C@H]2c3cc(NC(=O)c4ccc5c(c4)OCO5)ccc3O[C@H]2[C@H](CO)O1)NC1CCCCC1,x,-1,x,x,x
c1ccc2c(c1)OCC(c1csc3ncnc(N4CCOCC4)c13)O2 (configuration not stated),9,x,0,4,1
COc1ccc(O)c(C(=O)CC(=O)c2ccc(F)cc2)c1,-12,0,-1,11,230*
Cc1cc(/C=C2\SC(=S)NC2=O)c(C)[nH]1,-12,4,33*,-26,0
CC(C)NC(=O)Nc1ccc2c(c1)C(=O)N([C@H](C)CO)C[C@H](C)[C@H](CN(C)Cc1ccccc1)O2,x,-1,x,x,x
CCC(=O)Nc1ccc2c(c1)C(=O)N(C)[C@H]1CC[C@@H](CC(=O)O)O[C@H]1CO2,x,0,x,x,x
N#CC(C#N)=NNc1ccc(S(=O)(=O)N2CCCCC2)cc1,-5,0,0,-11,0
O=C(C[C@@H]1CC[C@H](NC(=O)C2CCC2)[C@@H](CO)O1)NCc1ccncc1,x,1,x,x,x
Cc1cc(Cl)ccc1OCC(=O)Nc1ccccc1N1CCOCC1,53*,0,-3,-2,-1
COc1cccc(C=O)c1OCCN1C(=O)c2ccccc2C1=O,1,65*,-1,-22,-1
CS(=O)(=O)/C(C#N)=C/c1cccn1S(=O)(=O)c1ccccc1,0,-1,-1,-7,-1
O=C(/C=C/c1ccc(-c2ccccc2)cc1)NCc1cccnc1,44,-2,0,-32,1
C/C(=N\Nc1ccc([N+](=O)[O-])cc1)c1ccco1,-11,x,0,-77,64*
C[C@@H]1CN([C@H](C)CO)C(=O)c2cc(-c3cccc(C#N)c3)cnc2O[C@@H]1CN(C)Cc1ccccc1,x,6,x,x,x
C=CCN(CC=C)C(=S)NC(=O)c1ccc(OC)c(Br)c1,2,-1,-1,1,56*
O=c1c2cc(Br)ccc2nc(-c2ccccc2)n1O,6,0,-3,-14,128*
CCOC(=O)c1sc(NC(=O)CN2CC(C)OC(C)C2)nc1C (configuration not stated),-9,-1,0,-8,-1
Cc1cccc(NC(=O)CN2C(=O)N/C(=C/c3cc(C)n(C)c3C)C2=O)c1,-4,x,0,-10,0
COC(=O)COc1ccc(-c2ccccc2)cc1C=O,11,x,-4,-25,64*
Cc1ccsc1/C=C/c1ccc2ccccc2n1,24,2,0,-15,2
CC(=O)N1CCc2cc(Br)cc(S(=O)(=O)N3CCN(c4ccccn4)CC3)c21,36,0,4,-11,0
SMILES,Y pestis TopoI,BioA inh,FadD28 FP inh,PrP 5UTR inh,PfHsp40 yeast
Oc1ccc2c3c1O[C@H]1c4oc5ccccc5c4C[C@@]4(O)[C@@H](C2)N(CC2CC2)CC[C@]314,11,3,0,17,34*
CCOC(=O)C1Oc2ccccc2C(c2ccc(C)cc2)=C1C(=O)OC (configuration not stated),39,0,-3,-13,1
CCOC(=O)N=Nc1c(O)n(CC(=O)OC)c2ccccc12,-1,-2,0,5,1
COC(=O)c1ccccc1-c1ccc(/C=N/NC(=O)c2cc3ccccc3o2)o1,3,x,-13,-17,7
Cc1ccc(C(=O)N2CCN(c3ccccc3Cl)CC2)cc1[N+](=O)[O-],27,x,-4,-28,111*
COc1ccccc1-c1ccc2c(c1)O[C@H](CN(C)C(=O)c1ccccc1)[C@H](C)CN([C@@H](C)CO)S2(=O)=O,x,9,x,x,x
CCOC(=O)c1sc2nc(CC(=O)OC)nc(NCCN(CC)CC)c2c1C,7,2,-5,-3,74*
COc1cc(OC)cc(-c2sc3ccc(OC)cc3c2C#CC2(N)CCCCC2)c1,0,-1,-14,-11,34*
CCOC(=O)c1ccc(NC(=O)CC2Sc3ncnn3C2=O)cc1 (configuration not stated),5,x,0,-20,42*
COc1cc(/C=C2\SC(=S)N(NS(=O)(=O)c3ccc(C)cc3)C2=O)ccc1O,7,x,0,-9,303*
COCCCn1c(-c2ccc(OC)cc2)cc(C(=O)NC2CCCCCCC2)c1C,56*,x,-2,-14,4
CCOc1cc(N2CCOCC2)c(OCC)cc1NC(=O)COC(=O)c1ccc([N+](=O)[O-])o1,0,1,-4,-23,82*
O=C(OCC(=O)C12CC3CC(CC(C3)C1)C2)c1ccc(O)cc1,6,0,1,-40,425*
CC12C=CC(=O)C=C1CCC1C2C(=O)CC2(C)C(=O)CCC12 (configuration not stated),-1,5,1,-20,-1
CC[C@H](C)[C@@H](C(=O)N1CCCC1c1nccs1)N(C)C(=O)[C@H](CC(C)C)N(C)C(=O)[C@H](Cc1ccc(OC)cc1)N(C)C(=O)/C=C(\C)OC (some centres not stated),41,3,1,-20,3
CCCC(=O)N1N=C(c2ccccc2)CC1c1cn(C)c2ccccc12 (configuration not stated),56*,-2,-1,-23,0
O=C(CNCc1ccccc1Cl)Nc1cc(S(=O)(=O)N2CCOCC2)ccc1Cl,28,0,-2,8,0
O=C1c2ccccc2NC(c2ccc(-c3cccc([N+](=O)[O-])c3)o2)N1O (configuration not stated),-5,x,-2,-15,233*
Nc1c(Cl)cc(Cl)cc1C(=O)OCC(=O)NC1CC1,4,-1,0,-13,124*
Cc1noc(C)c1S(=O)(=O)N(C)C[C@@H]1OCc2ccccc2-c2c(n(C)c3ccccc23)C(=O)N([C@H](C)CO)C[C@@H]1C,x,0,x,x,x
Cc1ccc(S(=O)(=O)N(C)C[C@@H]2Oc3ccc(NC(=O)CCN4CCOCC4)cc3C(=O)N([C@H](C)CO)C[C@H]2C)cc1,x,-1,x,x,x

# Source: PubChem BioAssay
